Source: PubChem
TDP1 cell CPT – DT40-hTDP1 cell growth loss with CPT. chicken DT40 Tdp1-/-;hTDP1 cells + 20 nM CPT, ATP luminescence, 48 h. Potency, µM (highest dose often 46.2 µM), for the others: at the highest dose activity change, negative = growth inhibition, most hits filed as inhibitors. 420,000 tested, 12% active. AID 686979; note: potency is the fitted concentration of half-maximal effect; % is set by controls: 0 for no effect and ±100 for the full control effect; nearly all actives have a fitted effect of over 55% in size
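Cell growth measured by CellTiter-Glo luminescence after a minimum 48 h, 37 C compound exposure with 20 nM CPT in Tdp1-knockout DT40 cells stably expressing hTDP1, seeded 400/well; qHTS titration format.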
DRD3 antagonist – blocks the human D3 dopamine receptor; P35462; D3R cells, DiscoveRx beta-arrestin luminescence, antagonist mode; stronger effect = lower value; max response, negative = inhibition, %; 360,000 tested, 2.5% active; in the data active = max response below about -50%; inconclusive = no clear call, values can overlap the other calls; note: % is set by controls: 0 for no effect and ±100 for the full control effect
Target sequence (P35462 whole entry, looked up): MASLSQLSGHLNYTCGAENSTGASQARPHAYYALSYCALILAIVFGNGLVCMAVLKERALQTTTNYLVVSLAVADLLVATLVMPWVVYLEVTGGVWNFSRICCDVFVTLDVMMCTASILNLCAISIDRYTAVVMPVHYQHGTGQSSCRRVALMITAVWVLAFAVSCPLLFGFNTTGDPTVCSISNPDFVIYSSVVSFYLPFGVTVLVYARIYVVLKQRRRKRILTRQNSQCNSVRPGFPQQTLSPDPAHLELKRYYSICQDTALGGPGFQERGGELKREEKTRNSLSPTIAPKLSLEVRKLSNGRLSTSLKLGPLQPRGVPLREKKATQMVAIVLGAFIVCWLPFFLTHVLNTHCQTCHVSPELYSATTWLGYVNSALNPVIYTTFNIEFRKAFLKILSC
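Cells plated overnight at 1500 cells/well, then exposed to library compounds with dopamine controls for 90 minutes at 37 degrees C. DiscoveRx reagent added for 30–60 minutes at room temperature; luminescence read, quantitative HTS format.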
ClpP mod – qHTS Assay for Activators of ClpP. purified B. subtilis ClpP, FRET peptide cleavage, 20 min. 340,000 tested, 1.9% active. ATP-dependent Clp protease proteolytic subunit (Bacillus subtilis (strain 168)), P80244. Potency, µM (highest dose often 57.5 µM), for the others: at the top dose activity change, negative = active. AID 651965, 2013; active = well fitted falling curve with a large enough effect; inconclusive = small, poorly fitted or top-dose-only effect; inactive = no such curve, though single readings can be large or run the other way; note: potency is the fitted concentration of half-maximal effect; the source files actives as falling curves though it sought activators and does not explain the sign; nearly all actives have a fitted effect of over 65% in size
Target sequence (P80244 whole entry, looked up): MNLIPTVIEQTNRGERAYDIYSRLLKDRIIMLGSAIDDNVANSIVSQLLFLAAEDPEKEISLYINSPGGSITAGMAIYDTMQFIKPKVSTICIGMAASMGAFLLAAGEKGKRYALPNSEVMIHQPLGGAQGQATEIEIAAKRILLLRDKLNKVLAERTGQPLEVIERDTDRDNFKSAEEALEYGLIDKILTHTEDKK
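Buffer: 100 mM Tris/HCl pH8, 100 mM KCl, 0.05% low protease BSA, 2.5% glycerol, 0.01% Tween-20. ClpP 10 microg/mL final; 20 min RT; delta FRET normalized to ADEP and DMSO controls.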
TDP1 cell noCPT – qHTS for Inhibitors of human tyrosyl-DNA phosphodiesterase 1 (TDP1): qHTS in cells in absence of CPT; DT40 Tdp1-/- hTDP1 cells, no CPT, ATP luminescence, 48 h; Potency, µM (doses to about 46.2 µM), without a hit: at the highest dose activity change, negative = growth inhibition, usual class: inhibitors; 420,000 tested, 15% active; note: potency is the fitted concentration of half-maximal effect; % is set by controls: 0 for no effect and ±100 for the full control effect; nearly all actives have a fitted effect of over 55% in size
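Stably hTDP1-transfected Tdp1-null chicken DT40 cells were treated with library compounds minus camptothecin and grown for at least 48 hr at 37 °C, after which cellular ATP was quantified by luminescence.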
IL-1B inflam inh – blocks inflammasome-driven IL-1 beta release; THP-1 LPS/ATP IL-1B secretion, AlphaLISA, 16 h; stronger effect = lower value; activity change, % at 57.5 µM; 360,000 tested, 4.7% active; in the data active = activity change below about -50%; inconclusive = mostly about -30% to -49%; note: % is set by controls: 0 for no effect and ±100 for the full control effect
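THP-1 cells pretreated 1 hr with compounds (up to 57.5 uM final), then stimulated with LPS (250 ng/mL final) plus ATP (1.25 mM final); secreted IL-1B measured by AlphaLISA after 16 hr, decreased signal indicating inhibition.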
DRD3 agonist – D3 dopamine receptor (human) agonism; P35462; D3R DiscoveRx beta-arrestin cells, luminescence, 90 min; max activation, %; 410,000 tested, 0.58% active; AID 652048; in the data active = max activation above about 30%; note: 0% is about no effect
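Agonist-mode cell screen: cells plated at 1500/well and incubated overnight at 37 °C, then exposed to library compounds for 90 min at 37 °C. Detection reagent was added for 30–60 min at room temperature, and luminescence was read.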
* = called active by the depositor; ? = inconclusive; · = no result given; ! = a repeat was not active; [ ] = dose if it differs, or a comment. A selection: hits, their analogues and other compounds. The true share with any hit is near 21%. Unless noted, calls come from the whole dose curve; as a rule, active = well fitted inhibition curve with a large enough effect; inconclusive = small, poorly fitted or top-dose-only effect; inactive = flat fitted curve, though single readings scatter.

SMILES | TDP1 cell CPT | DRD3 antagonist | ClpP mod | TDP1 cell noCPT | IL-1B inflam inh | DRD3 agonist
CNC(=O)OCC[N+](C)(C)C | 5% | · | · | -19% | · | -7
O=C(N/N=C/c1c(O)n(Cc2ccc(F)cc2)c(=O)[nH]c1=O)c1ccccc1O | 13µM* | -11 | -24% | ? | 35 | 2
NC(Cc1ccc(Cl)cc1)c1csc(Nc2ccccn2)n1 (stereo unspecified) | 15µM* | 0 | -10% | 13µM* | -66* | -3
COc1ccccc1N1CCN(Cc2c(F)cccc2F)CC1 | -30% | -69* | 1% | -23% | 0 | -31
COCCOC(=O)c1c(N)n(Cc2ccccc2)c2nc3ccccc3nc12 | ? | 0 | 70% | ? | -17 | 4
COCCNC(=O)N1[C@H]2CC[C@@H]1C(C(=O)OC)=C(c1cccc(C#N)c1)C2 | -2% | 19 | 2% | -5% | 11 | 14
NC(Cc1ccc(F)cc1)c1csc(Nc2ccccn2)n1 (stereo unspecified) | ? | 0 | -3% | 16µM* | -51* | -9
NCC(CC(=O)O)C1CCCCC1 (stereo unspecified) | -13% | -9 | -1% | -5% | -3 | -4
Cn1ncc2c(NCc3ccc(Cl)cc3)ncnc21 | ? | · | 1% | ? | · | -19
COC(=O)C1=C(c2ccccc2)C[C@@H]2CC[C@H]1N2C(=O)NCCNC(C)=O | 9% | -15 | -1% | -12% | 41 | -15
CCn1c(CN2CCN(C)CC2)nc2ccccc21 | -2% | · | 0% | -2% | · | 7
CC(=NCCN1CCOCC1)c1c(O)n(Cc2ccccc2)c(=O)[nH]c1=O | -1% | 6 | -3% | -1% | -6 | -2
ClCCN(CCCl)c1ccc(/C=C/c2ccnc3ccccc23)cc1 | 4µM* | · | -5% | 3.5µM* | · | ·
NC(=O)c1ccc(OCCC(O)N2CC=C(c3ccc(F)cc3)CC2)cc1 (stereo unspecified) | -20% | -57* | -2% | ? | -15 | -26
CN1CCN(Cc2cc3c(cc2[N+](=O)[O-])OCO3)CC1 | -8% | -16 | · | -29% | 8 | -8
COC(C/C=C/C=C/CC/C=C\CC(C)/C=C\C(=C/C(=O)O)CC(=O)O)/C(C)=C\C=C(/C)C(=O)O (stereo unspecified) | 14%[4.12 µM] | · | · | 13%[4.12 µM] | · | ·
COc1cc([C@@H]2c3cc4c(cc3[C@H](O)[C@H]3COC(=O)[C@H]23)OCO4)cc(OC)c1OC | 0.15µM* | -2 | 0% | 0.15µM*! | 63 | -27
COc1ccccc1C1CC2CCC(C1OC(C)=O)N2Cc1ccccc1 (stereo unspecified) | ? | -87* | 0% | ? | 7 | -19
COc1ccc(C2=NCC(=S)Nc3ccc(Cl)cc32)cc1Cl | ? | ? | -1% | 21µM* | 22 | -4
CCOc1ccc(CN(CCc2ccc3c(c2)OCO3)Cc2cc(OC)ccc2O)cc1 | ? | · | 0% | 18µM* | · | -14
Cc1ccccc1NC(=NCCCN1CC1)Nc1ccccc1C | 2.1µM* | 23 | -1% | 5.2µM* | ? | -9
COc1ccccc1C1SCC(=O)Nc2c1c(C)nn2-c1cccc(C)c1 (stereo unspecified) | ? | · | 0% | ? | · | 7
Cn1c(O)c(C(=Nc2ccc(F)cc2)c2ccccc2Cl)c(=O)n(C)c1=O | ? | 7 | -1% | 7.3µM* | -24 | 2
CCCCOCCCn1c(N)c(C(=O)OCCOC)c2nc3ccccc3nc21 | ? | 40 | 2% | ? | ? | -2
CCOCCCn1c(N)c(C(=O)Nc2sc3c(c2C(=O)OC)CCCC3)c2nc3ccccc3nc21 | 21µM* | -21 | 5% | 21µM* | 5 | -10
SMILES | TDP1 cell CPT | DRD3 antagonist | ClpP mod | TDP1 cell noCPT | IL-1B inflam inh | DRD3 agonist
O=C1C[C@@H]2OCC=C3CN4CC[C@]56c7ccccc7N1[C@H]5[C@H]2[C@H]3C[C@H]46 | · | · | · | -18% | · | -12
COc1ccc(C=C2C(=O)NC(=S)NC2=O)cc1OC | -9% | -9 | · | -14% | 1 | -9
COC(=O)C1=C(c2ccc(-c3ccccc3)c(F)c2)C[C@@H]2CC[C@H]1N2C(=O)NCCNC(C)=O | 21µM* | 25 | 0% | ? | 11 | 0
Cc1ccc(S(=O)(=O)N(C)C[C@H]2Oc3c(NC(=O)Nc4cccc5ccccc45)cccc3C(=O)N([C@@H](C)CO)C[C@@H]2C)cc1 | 16µM* | 1 | -30% | ? | ? | -12
COc1ccccc1CN1CCCCC1c1cccnc1 (stereo unspecified) | 21% | -9 | -1% | -25% | -11 | 33*
COC1C(C)OC(OC2CC(C)(O)Cc3cc4c(c(O)c32)C(=O)c2c(O)cc3c(c2C4=O)OC2OC3(C)C(O)C(N(C)C)C2O)C(OC)C1(C)OC (stereo unspecified) | 0.082µM* | 3 | -9% | 0.12µM* | -99* | 6
CCC1(Cc2ccccc2)C(=O)NC(=S)N(C)C1=O (stereo unspecified) | 1% | 4 | 3% | -24% | 23 | 0
O=C(NCc1ccccc1)C(=O)NCC1OCCN1S(=O)(=O)c1ccc([N+](=O)[O-])cc1 (stereo unspecified) | ? | 8 | 0% | ? | 24 | -3
CCOC(=O)c1ccc(N=C(c2ccccc2)c2c(O)n(C)c(=O)n(C)c2=O)cc1 | 2.9µM* | 7 | · | 7.3µM* | · | -7
CCOC(=O)/C=C(C)/C=C/C[C@@H](C)CCCC(C)C | -8% | · | · | 5% | · | 0
COC(=O)C1=C(c2cccc(C#N)c2)C[C@@H]2CC[C@H]1N2C(=O)NCCNC(C)=O | -2% | 0 | 0% | 5% | 21 | 2
COc1ccc(NC(=O)CCn2cnc3onc(-c4ccc(F)cc4)c3c2=O)cc1OC | 2.9µM* | · | -1% | 2.9µM* | · | -6
COc1ccc(C(=O)Nc2ccccc2C(=O)NC(C(=O)NCc2ccco2)C(C)C)cc1 (stereo unspecified) | ? | -61* | -6% | ? | 35 | 8
O=CC=O | 11% | · | · | -19% | · | 3
COc1cccc(-c2nn3c(=O)cc(CN4CCN(C(=O)COc5ccccc5C)CC4)nc3s2)c1 | ? | · | -3% | 23µM* | · | 7
O=C(C(=O)N1CCOCC1)c1cn(Cc2ccc(F)cc2)c2ccccc12 | -7% | -11 | 1% | 8% | ? | 1
COc1ccccc1N1CCN(S(=O)(=O)CCNC(=O)CCCc2ccccc2)CC1 | ? | 7 | · | 21µM* | -2 | 9
COc1ccc(CCNCc2ccsc2)cc1OC | 4% | -11 | · | 9% | 6 | -15
